# Test results as given in the supplement of paper PMC10037445.
# Whole data set: some 2,900 compounds, median “NF-kB SEAP reporter activity, fold change vs agonist alone” near 0.99, cut for the highest 2% near 2.6. The sample holds the highest values, similar compounds and a random draw of the others, so the mix is not that of the screen.
# Columns and labels:
# RAW-Dual [1] = assay: NF-kB SEAP reporter activity, fold change vs agonist alone; higher = enhanced NF-kB activity; conditions: cytotoxicity flag (confluency mask): not cytotoxic
# How it was run: (§1)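 After 50 nL of library stock was delivered by pin tool to RAW-Dual macrophages (50,000 cells/well, DMEM, 384-well plates), a PRR agonist was added 1 h later and the plates were kept at 37 °C, 5% CO2. Twenty hours later, IRF was read from supernatant by QuantiLuc luminescence and NF-κB by QuantiBlue absorbance at 620 nm. Reporter activity is stated as fold change over agonist-alone wells. Wells with IncuCyte confluency under 70% of agonist controls in both mask sets were counted as cytotoxic.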
# RAW-Dual [2] = assay: NF-kB SEAP reporter activity, fold change vs agonist alone; cytotoxicity flag (confluency mask): not cytotoxic; higher = enhanced NF-kB activity
# How it was run: as §1
# [3] = library stock concentration (final ~1000-fold dilution): 10 mM, agonist: Imiquimod (TLR7) […]
# [4] = library stock concentration (final ~1000-fold dilution): 10 mM, agonist: MPLA (TLR4) […]
# [5] = agonist: ODN 1826 (TLR9) 0.5 ug/mL
# [6] = agonist: Pam2CSK4 (TLR2/6) 0.1 ug/mL
# [7] = agonist: Pam3CSK4 (TLR2/1) 0.1 ug/mL
# [8] = library stock concentration (final ~1000-fold dilution): 10 mM water, agonist: Imiquimod (TLR7) […]
# [9] = library stock concentration (final ~1000-fold dilution): 10 mM water, agonist: MPLA (TLR4) […]
structure (smiles),measurement,setting,value
COc1nc(N)nc2c1ncn2C1OC(CO)C(O)C1O (stereo not drawn),NF-kB SEAP reporter activity,RAW-Dual [1]; [3],0.924
same,NF-kB SEAP reporter activity,RAW-Dual [1]; [4],0.994
COc1nc(N)nc2c1ncn2C1OC(CO)C(O)C1O (stereo not drawn) (library stock concentration (final ~1000-fold dilution): 10 mM),NF-kB SEAP reporter activity,RAW-Dual [2]; agonist: LPS (TLR4) 0.1 ug/mL,1.43
same,NF-kB SEAP reporter activity,RAW-Dual [2]; [5],0.996
same,NF-kB SEAP reporter activity,RAW-Dual [2]; [6],1.08
same,NF-kB SEAP reporter activity,RAW-Dual [2]; [7],1.23
CCOc1ccc(CC2NC(=O)CCSSCC(C(=O)N3CCCC3C(=O)NC(CCCN)C(=O)NCC(N)=O)NC(=O)C(CC(N)=O)NC(=O)C(C(C)O)NC(=O)C(C(C)CC)NC2=O)cc1 (stereo not drawn),NF-kB SEAP reporter activity,RAW-Dual [1]; [8],0.981
same,NF-kB SEAP reporter activity,RAW-Dual [1]; [9],1.06
CCOc1ccc(CC2NC(=O)CCSSCC(C(=O)N3CCCC3C(=O)NC(CCCN)C(=O)NCC(N)=O)NC(=O)C(CC(N)=O)NC(=O)C(C(C)O)NC(=O)C(C(C)CC)NC2=O)cc1 (stereo not drawn) (library stock concentration (final ~1000-fold dilution): 10 mM water),NF-kB SEAP reporter activity,RAW-Dual [2]; agonist: LPS (TLR4) 0.1 ug/mL,1.22
same,NF-kB SEAP reporter activity,RAW-Dual [2]; [5],1.15
same,NF-kB SEAP reporter activity,RAW-Dual [2]; [6],1.22
same,NF-kB SEAP reporter activity,RAW-Dual [2]; [7],1.02
COc1cc2c(cc1OC)C(=O)C(CC1CCN(Cc3ccccc3)CC1)C2.Cl (stereo not drawn),NF-kB SEAP reporter activity,RAW-Dual [1]; [8],0.84
same,NF-kB SEAP reporter activity,RAW-Dual [1]; [9],1.08
COc1cc2c(cc1OC)C(=O)C(CC1CCN(Cc3ccccc3)CC1)C2.Cl (stereo not drawn) (library stock concentration (final ~1000-fold dilution): 10 mM water),NF-kB SEAP reporter activity,RAW-Dual [2]; agonist: LPS (TLR4) 0.1 ug/mL,1.35
same,NF-kB SEAP reporter activity,RAW-Dual [2]; [5],1.16
same,NF-kB SEAP reporter activity,RAW-Dual [2]; [6],1.28
same,NF-kB SEAP reporter activity,RAW-Dual [2]; [7],1.29
COC(=O)NC(C(=O)NC(Cc1ccccc1)C(O)CN(Cc1ccc(-c2ccccn2)cc1)NC(=O)C(NC(=O)OC)C(C)(C)C)C(C)(C)C (stereo not drawn) (library stock concentration (final ~1000-fold dilution): 10 mM),NF-kB SEAP reporter activity,RAW-Dual [2]; agonist: LPS (TLR4) 0.1 ug/mL,1.03
same,NF-kB SEAP reporter activity,RAW-Dual [2]; [5],1.02
same,NF-kB SEAP reporter activity,RAW-Dual [2]; [6],1.11
same,NF-kB SEAP reporter activity,RAW-Dual [2]; [7],0.79
CC(C)CC(NC(=O)C(Cc1ccccc1)CC(O)C(Cc1ccccc1)NC(=O)OC(C)(C)C)C(=O)NC(Cc1ccccc1)C(N)=O (stereo not drawn) (library stock concentration (final ~1000-fold dilution): 10 mM),NF-kB SEAP reporter activity,RAW-Dual [2]; agonist: LPS (TLR4) 0.1 ug/mL,1.25
same,NF-kB SEAP reporter activity,RAW-Dual [2]; [5],0.998
same,NF-kB SEAP reporter activity,RAW-Dual [2]; [6],0.929
same,NF-kB SEAP reporter activity,RAW-Dual [2]; [7],0.958
COC(=O)NC(C(=O)NC(Cc1ccccc1)C(O)CN(Cc1ccc(-c2ccccn2)cc1)NC(=O)C(NC(=O)OC)C(C)(C)C)C(C)(C)C.O=S(=O)(O)O (stereo not drawn),NF-kB SEAP reporter activity,RAW-Dual [1]; [3],2.01
same,NF-kB SEAP reporter activity,RAW-Dual [1]; [4],1.56
COC(=O)NC(C(=O)NC(Cc1ccccc1)C(O)CN(Cc1ccc(-c2ccccn2)cc1)NC(=O)C(NC(=O)OC)C(C)(C)C)C(C)(C)C (stereo not drawn),NF-kB SEAP reporter activity,RAW-Dual [1]; [4],0.961
COC(=O)NC(C(=O)NC(Cc1ccccc1)C(O)CN(Cc1ccc(-c2ccccn2)cc1)NC(=O)C(NC(=O)OC)C(C)(C)C)C(C)(C)C.O=S(=O)(O)O (stereo not drawn) (library stock concentration (final ~1000-fold dilution): 10 mM),NF-kB SEAP reporter activity,RAW-Dual [2]; agonist: LPS (TLR4) 0.1 ug/mL,1.54
same,NF-kB SEAP reporter activity,RAW-Dual [2]; [5],2.67
same,NF-kB SEAP reporter activity,RAW-Dual [2]; [6],1.47
same,NF-kB SEAP reporter activity,RAW-Dual [2]; [7],1.68
CC(C)CC(NC(=O)C(Cc1ccccc1)CC(O)C(Cc1ccccc1)NC(=O)OC(C)(C)C)C(=O)NC(Cc1ccccc1)C(N)=O (stereo not drawn),NF-kB SEAP reporter activity,RAW-Dual [1]; [3],0.843
same,NF-kB SEAP reporter activity,RAW-Dual [1]; [4],1.02
CC(C)C1=CC2=CCC3C(C)(C(=O)O)CCCC3(C)C2CC1 (stereo not drawn) (library stock concentration (final ~1000-fold dilution): 10 mM),NF-kB SEAP reporter activity,RAW-Dual [2]; agonist: LPS (TLR4) 0.1 ug/mL,0.876
same,NF-kB SEAP reporter activity,RAW-Dual [2]; [5],0.965
same,NF-kB SEAP reporter activity,RAW-Dual [2]; [6],1.03
same,NF-kB SEAP reporter activity,RAW-Dual [2]; [7],0.83
CC(C)C1=CC2=CCC3C(C)(C(=O)O)CCCC3(C)C2CC1 (stereo not drawn),NF-kB SEAP reporter activity,RAW-Dual [1]; [4],1.07
CC(C)CC(=O)NC(C(=O)NC(C(=O)NC(CC(C)C)C(O)CC(=O)NC(C)C(=O)NC(CC(C)C)C(O)CC(=O)O)C(C)C)C(C)C (stereo not drawn) (library stock concentration (final ~1000-fold dilution): 10 mM),NF-kB SEAP reporter activity,RAW-Dual [2]; agonist: LPS (TLR4) 0.1 ug/mL,0.983
same,NF-kB SEAP reporter activity,RAW-Dual [2]; [5],0.596
same,NF-kB SEAP reporter activity,RAW-Dual [2]; [6],1
same,NF-kB SEAP reporter activity,RAW-Dual [2]; [7],0.967
CC(C)CC(=O)NC(C(=O)NC(C(=O)NC(CC(C)C)C(O)CC(=O)NC(C)C(=O)NC(CC(C)C)C(O)CC(=O)O)C(C)C)C(C)C (stereo not drawn),NF-kB SEAP reporter activity,RAW-Dual [1]; [3],1.01
same,NF-kB SEAP reporter activity,RAW-Dual [1]; [4],1
CCOCc1nc2c(N)nc3ccccc3c2n1CC(C)(C)O,NF-kB SEAP reporter activity,"RAW-Dual [1]; library stock concentration (final ~1000-fold dilution): 3.2 mM, agonist: Imiquimod (TLR7) […]",1.27
same,NF-kB SEAP reporter activity,"RAW-Dual [1]; library stock concentration (final ~1000-fold dilution): 3.2 mM, agonist: MPLA (TLR4) […]",2.17
CCOCc1nc2c(N)nc3ccccc3c2n1CC(C)(C)O (library stock concentration (final ~1000-fold dilution): 3.2 mM),NF-kB SEAP reporter activity,RAW-Dual [2]; agonist: LPS (TLR4) 0.1 ug/mL,3.55
same,NF-kB SEAP reporter activity,RAW-Dual [2]; [5],1.69
same,NF-kB SEAP reporter activity,RAW-Dual [2]; [6],0.415
same,NF-kB SEAP reporter activity,RAW-Dual [2]; [7],0.673
CC(=O)NC1C(NC(=N)N)C=C(C(=O)O)OC1C(O)C(O)CO (stereo not drawn) (library stock concentration (final ~1000-fold dilution): 10 mM water),NF-kB SEAP reporter activity,RAW-Dual [2]; agonist: LPS (TLR4) 0.1 ug/mL,1.37
same,NF-kB SEAP reporter activity,RAW-Dual [2]; [5],1.17
same,NF-kB SEAP reporter activity,RAW-Dual [2]; [6],1.19
same,NF-kB SEAP reporter activity,RAW-Dual [2]; [7],1.07
CC(=O)NC1C(NC(=N)N)C=C(C(=O)O)OC1C(O)C(O)CO (stereo not drawn),NF-kB SEAP reporter activity,RAW-Dual [1]; [8],0.917
same,NF-kB SEAP reporter activity,RAW-Dual [1]; [9],1.03
CC1CN(CC(=O)Nc2ccc3c(c2)Cc2cccc(-c4cc(=O)cc(N5CCOCC5)o4)c2S3)CC(C)O1 (stereo not drawn),NF-kB SEAP reporter activity,RAW-Dual [1]; [3],1.54
same,NF-kB SEAP reporter activity,RAW-Dual [1]; [4],2.82
CC1CN(CC(=O)Nc2ccc3c(c2)Cc2cccc(-c4cc(=O)cc(N5CCOCC5)o4)c2S3)CC(C)O1 (stereo not drawn) (library stock concentration (final ~1000-fold dilution): 10 mM),NF-kB SEAP reporter activity,RAW-Dual [2]; agonist: LPS (TLR4) 0.1 ug/mL,5.33
same,NF-kB SEAP reporter activity,RAW-Dual [2]; [5],0.922
same,NF-kB SEAP reporter activity,RAW-Dual [2]; [6],1.36
same,NF-kB SEAP reporter activity,RAW-Dual [2]; [7],1.99
O=c1cc(-c2cccc3c2Sc2ccccc2S3)oc(N2CCOCC2)c1 (library stock concentration (final ~1000-fold dilution): 10 mM),NF-kB SEAP reporter activity,RAW-Dual [2]; agonist: LPS (TLR4) 0.1 ug/mL,2.66
same,NF-kB SEAP reporter activity,RAW-Dual [2]; [5],0.715
same,NF-kB SEAP reporter activity,RAW-Dual [2]; [6],0.748
same,NF-kB SEAP reporter activity,RAW-Dual [2]; [7],0.948
